# The campaign covered roughly 290,000 compounds. About 370 (0.13%) were called active.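 Rule for the calls: active = spots per cell inhibited over 60%, with over 100 cells counted and total cytoplasm intensity under 500,000; inconclusive = wells with under 100 cells, flagged as likely toxic; inactive = the rest.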 What follows is part of a selection rich in actives, with near analogues and random picks from the rest. Measured potencies and affinities stand elsewhere.
# Target: G-protein coupled receptor 55 (Homo sapiens) (UniProt Q9Y2T6)
# Test: GPR55 antagonists blocking LPI-driven arrestin recruitment, primary screen, imaging, U2OS, beta-arrestin-GFP, LPI agonist (AID 2013);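 note: U2OS cells stably carrying GPR55 and arrestin-GFP stimulated by 5 µM LPI near EC80; imaged beta-arrestin-GFP aggregate spots per cell after agonist stimulation; plate controls were LPI-stimulated DMSO wells for no effect and DMSO wells without LPI for full effect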
# Conditions: U2OS GPR55 beta-arrestin-GFP translocation imaging, LPI antagonism; at 10 µM; stronger effect = higher value
# G-protein coupled receptor 55 (Homo sapiens), sequence (Q9Y2T6 whole entry, looked up): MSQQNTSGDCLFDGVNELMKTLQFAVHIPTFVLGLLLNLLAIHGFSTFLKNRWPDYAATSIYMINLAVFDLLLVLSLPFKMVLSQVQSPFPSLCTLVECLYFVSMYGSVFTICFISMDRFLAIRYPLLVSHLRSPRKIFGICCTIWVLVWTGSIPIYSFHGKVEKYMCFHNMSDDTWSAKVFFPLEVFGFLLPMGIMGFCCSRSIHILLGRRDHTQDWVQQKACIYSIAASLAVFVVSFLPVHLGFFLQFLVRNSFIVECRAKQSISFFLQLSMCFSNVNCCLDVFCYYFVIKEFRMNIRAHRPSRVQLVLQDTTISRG
row,SMILES,inhibition
1,Oc1ccc(-c2n[nH]c(C(F)(F)F)c2-c2ccccc2)c(O)c1,20.9% (inactive)
2,CN1CCN(CC(O)Cn2c3ccccc3c3ccccc32)CC1 (stereo not given),-3.3% (inactive)
3,CCN1C(=O)N/C(=C/c2ccc(C)o2)C1=O,-0.6% (inactive)
4,O=C1c2ccccc2C(=O)C2OC12 (stereo not given),12.7% (inactive)
5,CN1CC2(C)CN(C(c3ccccc3)c3ccccc3)CC(C)(C1)C2O (stereo not given),5.6% (inactive)
6,O=C(N1CCC(n2nc(-c3ccccc3)oc2=O)CC1)C1(c2ccccc2)CC1,-6.7% (inactive)
7,COc1ccc2cc(C(=O)C3CCCN(C(=O)c4cc5nc(C)cc(C)n5n4)C3)ccc2c1 (stereo not given),-6.7% (inactive)
8,COc1cc(C(=O)N2CCN(C(=O)c3cccc4ccccc34)CC2)cc(OC)c1OC,4.5% (inactive)
9,COc1ccc(C(=O)C2CCCN(C(=O)c3noc4c3CCCC4)C2)c(C)c1 (stereo not given),15.3% (inactive)
10,CCN1CC2=C(OC(N)=C(C#N)C2c2cccs2)/C(=C\c2cccs2)C1 (stereo not given),13.2% (inactive)
11,O=C(NC(=S)NCCC1=CCCCC1)c1ccc(Br)o1,4.9% (inactive)
12,COc1ccc(-c2cc(N)n(S(=O)(=O)c3ccc(F)cc3)n2)cc1OC,1.3% (inactive)
13,COc1cc(C2c3c(oc4ccc(C)cc4c3=O)C(=O)N2c2cc(C)ccn2)cc(OC)c1OC (stereo not given),17.6% (inactive)
14,O=C(Nc1ccc(C(O)(C(F)(F)F)C(F)(F)F)cc1)c1ccc(Cl)c([N+](=O)[O-])c1,88.6% (active)
15,CCn1c(SCc2nc3cc(OC)c(OC)cc3c(=O)[nH]2)nnc1-c1ccncc1,-12.8% (inactive)
16,Cc1c(O)nc2sc3ccccc3n2c1=O,-0.7% (inactive)
17,CCOC(=O)/C(C#N)=C/c1cn(CCC(=O)O)nc1-c1cccc(Br)c1,1.6% (inactive)
18,Cc1cccc(N(CC(=O)N2CCN(C)CC2)S(=O)(=O)c2ccccc2)c1,9.1% (inactive)
19,O=C(Nc1ccccc1Cl)c1cc[n+]([O-])cc1,10.9% (inactive)
20,Cc1ccc(C(C)C)cc1S(=O)(=O)NCc1ccccn1,8.4% (inactive)
21,Cc1ccc(NC(=O)C2C3C=CC4(O3)C2C(=O)N(CCCN2CCCCC2)C4C(=O)NC2CCCCC2)cc1C (stereo not given),1.2% (inactive)
22,COc1ccccc1N1CCN(C(=O)NC23CC4CC(CC(C4)C2)C3)CC1,6.5% (inactive)
23,N=c1c2c(ncn1Cc1ccco1)Oc1c(ccc3ccccc13)C2c1ccccc1 (stereo not given),65.9% (active)
24,NS(=O)(=O)c1ccc(NC(=S)Nc2ccc(C(=O)N3CCCCC3)cc2)cc1,0.7% (inactive)

row,SMILES,inhibition
1,CCOC(=O)c1cnc(SC)nc1Oc1cccc(NC(=O)c2cccc(Cl)c2Cl)c1,9.1% (inactive)
2,Cc1ccc(S(=O)(=O)N2CCCCC2)cc1NC(=O)COC(=O)C1CC2C=CC1C2 (stereo not given),-2.7% (inactive)
3,CCc1ccccc1N(C)C(=O)CCc1nc(-c2ccc(C)cc2)no1,-8.4% (inactive)
4,N=c1n(Cc2ccccc2)c2ccccc2n1CC(O)COc1ccccc1 (stereo not given),50.2% (inactive)
5,COc1ccc(N(CC(=O)Nc2cc(C)ccc2C)S(=O)(=O)c2c(C)nn(C)c2C)cc1,10% (inactive)
6,CS(=O)(=O)CCC(C(=O)OCC(=O)c1ccc(Cl)cc1)N1C(=O)c2ccccc2C1=O (stereo not given),-0.1% (inactive)
7,CCOC(=O)C(C)(C)N(Cc1cccc(C)c1)S(=O)(=O)c1ccc(Cl)c([N+](=O)[O-])c1,73.8% (active)
8,C=CCN(c1ccccc1)S(=O)(=O)c1c(C)[nH]c(=O)[nH]c1=O,0.3% (inactive)
9,COc1cc(C2=NOC(C(=O)Nc3cc(C)on3)C2)cc(OC)c1OC (stereo not given),0.6% (inactive)
10,O=C(CSc1ncccn1)N1CCN(S(=O)(=O)c2ccccc2)CC1,9.7% (inactive)
11,CCCCn1c(=O)[nH]c(=O)c2c1nc(CN1C(=O)c3ccccc3S1(=O)=O)n2CCC,8.3% (inactive)
12,CC(=O)Oc1ccc2c(c1)Oc1cc(OC(C)=O)ccc1C21OC(=O)c2ccccc21,9.9% (inactive)
13,COc1ccc(C(CCNCc2ccc(N(C)C)cc2)c2ccccc2)cc1 (stereo not given),33.8% (inactive)
14,CCOC(=O)c1c(NC(=O)c2ccncc2)sc(C)c1C,-0.7% (inactive)
15,CC(C)n1cnc2c(Nc3ccc(C(=O)O)cc3)nc(Cl)nc21,8.9% (inactive)
16,CCOc1ccc2oc(C(=O)NCC(C)(C)CN(C)C)c(C)c2c1,13% (inactive)
17,C#CCn1c(CCNC(=O)c2ccco2)nc2ccccc21,-12.6% (inactive)
18,N#CCSc1ccsc1C(=O)Nc1ccc(F)cc1,2.6% (inactive)
19,O=C(OCn1ncc(Br)c(Br)c1=O)c1c(F)cccc1F,-5.4% (inactive)
20,O=C(Nc1ccccc1N1CCOCC1)c1cccc(NS(=O)(=O)c2ccc(F)c(F)c2)c1,2.6% (inactive)
21,COc1ccc(C(=O)N2N=C(c3cccs3)CC2c2ccccc2O)cc1 (stereo not given),54.1% (inactive)
22,CCCCCn1c(N)c(-c2nc3ccccc3o2)c2c([N+](=O)[O-])nn(CC)c(=O)c21,13.1% (inactive)
23,Cc1ccc(S(=O)(=O)N2CCN(c3nc(C(C)C)c4c(c3C#N)CC(C)(C)OC4)CC2)cc1,2.3% (inactive)
24,CCN(c1cccc(C)c1)S(=O)(=O)c1ccc2c(c1)oc(=O)n2C,1.9% (inactive)

row,SMILES,inhibition
1,Cc1ccc(OCC(=O)N2c3ccccc3NC(=O)C2(C)C)c([N+](=O)[O-])n1,6.9% (inactive)
2,Cc1c(N/C(=N/S(=O)(=O)c2ccc(Cl)cc2)c2ccccc2)c(=O)n(-c2ccccc2)n1C,-4.8% (inactive)
3,CCc1nnc(NC(=O)c2ccc3c(c2)C(=O)N(CC(C)C)C3=O)s1,3.7% (inactive)
4,NC(=O)C1(N2CCCCC2)CCN(C2CC(=O)NC2=O)CC1 (stereo not given),9.8% (inactive)
5,COCCCn1c(=S)[nH]c2sc3c(c2c1=O)CCCS3,-0.4% (inactive)
6,COc1ccc(N2C(=O)S[C@@H]3CS(=O)(=O)C[C@@H]32)cc1,14.8% (inactive)
7,CC1(C)CC(=O)C=C(NCC2CCCO2)C1 (stereo not given),3.1% (inactive)
8,Nc1c(O)ccc2c1C(=O)c1ccccc1C2=O,-0.3% (inactive)
9,S=C(Nc1cccc(Cl)c1)Nc1ccccc1Oc1ccccc1,8.7% (inactive)
10,COc1cc(/C=C(\C#N)C(N)=O)ccc1OS(=O)(=O)c1ccc(C)cc1,28.6% (inactive)
11,CC(=O)N1CCN(c2nc(C)nc3sc4c(c23)CCC(C)C4)CC1 (stereo not given),22.1% (inactive)
12,CCOC(=O)c1nc(Nc2ccc(C)cc2)c2ccccc2n1,11.6% (inactive)
13,N[C@@H](Cc1ccc(O)c(I)c1)C(=O)O,8.6% (inactive)
14,c1ccc2c(c1)OCC(c1csc3ncnc(N4CCCC4)c13)O2 (stereo not given),26.4% (inactive)
15,CCOC(=O)c1sc(NC(=O)c2cc(-c3ccccc3C)nc3ccccc23)c(C#N)c1C,-36.6% (inactive)
16,CCC(NS(=O)(=O)c1ccc2c(c1)NC(=O)C(C)C(=O)N2)c1cccs1 (stereo not given),1% (inactive)
17,Cc1ccc(N/N=C(\C#N)C(=N)N2CCCCCC2)cc1,-5% (inactive)
18,CC(c1ccccc1C(O)(c1ccccc1)c1ccccc1)N(C)C (stereo not given),6.4% (inactive)
19,O=C(O)Cn1ncn(-c2ccc(OC(F)(F)F)cc2)c1=O,4.9% (inactive)
20,COc1ccc(NC(=O)CCNS(=O)(=O)c2ccc(C)c(C)c2)cc1OC,0.7% (inactive)
21,COC(CNC(=O)c1coc2nc3ccccc3nc12)OC,-2.8% (inactive)
22,O=C(OCn1ncc(Cl)c(Cl)c1=O)c1ccc(F)cc1,1.3% (inactive)
23,Nc1nc(C23CC4CC(CC(C4)C2)C3)cs1,24.8% (inactive)
24,CC1(C(=O)N(Cc2ccccc2)Cc2ccccc2)CC1(Br)Br (stereo not given),80.9% (active)

row,SMILES,inhibition
1,CCOc1ccc(CCNC(=O)c2ccc(CS(=O)Cc3ccc(Cl)cc3)o2)cc1OCC (stereo not given),13.4% (inactive)
2,COc1cccc(C2CC(c3cccc(NS(C)(=O)=O)c3)=NN2C(=O)c2ccccc2)c1OC (stereo not given),10.9% (inactive)
3,Cc1cc(C)c(C)c(Oc2ncnc(N)c2[N+](=O)[O-])c1,0.6% (inactive)
4,COc1ccc2c(c1)C(NC(C)=O)C(=O)N2CCc1ccccc1 (stereo not given),6.6% (inactive)
5,CC(=O)Nc1ccccc1Oc1ccccc1,-4.1% (inactive)
6,COc1cc(/C=N/NC(=O)C2CC(=O)N(c3ccc(C)cc3)C2)cc(OC)c1OC (stereo not given),6.8% (inactive)
7,COc1cc(/C=N/NC(=O)c2cc(C3CC3)[nH]n2)ccc1O,6.5% (inactive)
8,CCCOC(=O)c1ccc(Oc2c(-c3ccc(O)cc3O)n[nH]c2C)cc1,36.9% (inactive)
9,CCOC(=O)Cc1c(Cl)c2ccccc2[nH]c1=O,-1.4% (inactive)
10,NS(=O)(=O)c1ccc(CCNC(=O)CSc2nc3ccsc3c(=O)n2CCCCCC(=O)O)cc1,14.8% (inactive)
11,Cc1c(N=Cc2c(O)n(C)c(=O)c3ccccc23)c(=O)n(-c2ccccc2)n1C,1.5% (inactive)
12,COc1ccc(CNC(=O)CCc2c(C)nc3cc(-c4ccccc4OC)nn3c2C)cc1,12.4% (inactive)
13,COc1ccc2nc(NC(=O)CN(c3ccc(C)cc3)S(=O)(=O)c3c(C)nn(C)c3C)sc2c1,22.1% (inactive)
14,C1CCC(C23CC4CC(CC(C4)C2)C3)NC1 (stereo not given),-4.6% (inactive)
15,COc1ccccc1/C=C(/C#N)C(=O)O,7% (inactive)
16,CC(=O)N1c2ccccc2CCc2ccc(N)cc21,8% (inactive)
17,CCOC(=O)C(C(=O)OCC)c1cc(Br)c2noc3c2c1C(=O)c1ccccc1-3,-10.2% (inactive)
18,CN(C)S(=O)(=O)NCCNC(=O)c1cc(OCC(F)(F)F)ccc1OCC(F)(F)F,-3.8% (inactive)
19,Cc1cccc(N(CC(O)CON=C2c3ccccc3-c3ccccc32)S(C)(=O)=O)c1 (stereo not given),30.8% (inactive)
20,CC(=O)Nc1ccc(NC(=O)CC23CC4CC(CC(C4)C2)C3)cc1,55.6% (inactive)
21,O=C(N/N=C\c1ccncc1)c1ccc(Br)s1,-6.3% (inactive)
22,Cc1ccc(Cc2cnc(N3C(=N)SC(C)C3=O)s2)cc1 (stereo not given),16.2% (inactive)
23,N=C1SCC(=O)N1c1ncc(Cc2ccccc2Cl)s1,38% (inactive)

# — PubChem BioAssay AID2013 (Sanford-Burnham Center for Chemical Genomics, 2009)
